# Several values for one entry are separate records, joined by “and”; a condition that tells them apart may be missing. Identical values can stand only once. Unmarked numbers belong to inactive results. Records with an inconclusive call do not appear. A call without a number means that no potency is given here. Activity calls are given as the source filed them. Unless noted, the call rests on the fitted dose curve.
# Legend:
# [1] = Nuclear factor erythroid 2-related factor 2/antioxidant responsive element (Nrf2/ARE) small molecule agonists: luciferase reporter gene qHTS assay in human keratinocytes (AID 1919969); further: nearly all actives have a fitted effect of over 35% in size; further: potency means the concentration at half of the fitted maximal effect
# [2] = target: KiSS-1 receptor (Homo sapiens) (UniProt Q969F8); test: Human kisspeptin (KISS1R) small molecule agonists, calcium flux assay in KISS1R-HEK293 cells (AID 1920064; active means well fitted activation curve with a large enough effect in the repeat runs; further: potency means the concentration at half of the fitted maximal effect)
# Outline: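 HEK293 cells stably expressing human KISS1R were plated 18 h at 37 °C, loaded with calcium dye for 1 h at 37 °C, then given compound by pin tool. Fluorescence (Ex/Em 480/540) was read kinetically for 3 min.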
# [3] = G protein-coupled receptor (GPCR) small molecule agonists, calcium flux assay: HEK293 wild type cell line counter screen (AID 1920065)
# Outline: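 Cells were plated and cultured 18 h at 37 C/5% CO2, then loaded with calcium dye for 1 h at 37 C. Compounds in DMSO were pin-transferred in agonist mode, and fluorescence (Ex/Em 480/540) was read kinetically for 3 min at 1 s intervals.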
# [4] = p53 small molecule agonists, cell-based qHTS assay with rat liver microsomes (AID 1963578)
# Outline: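 p53RE-bla cells, 4,000/well, pre-incubated 5 h, then given compounds plus rat liver microsomes (0.5 mg/mL final) and NADPH (0.5 mg/mL final). Incubation 16 h at 37 C; beta-lactamase reporter read by LiveBLAzer fluorescence after 2 h at room temperature.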
# [5] = p53 small molecule agonists, cell-based qHTS assay with human liver microsomes: qHTS cell viability counter screen (AID 1963579); further: nearly all actives have a fitted effect of over 45% in size
# Outline: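 p53RE-bla cells, 4,000/well, dosed 5 hours after plating, with human liver microsomes (0.5 mg/mL final) plus NADPH (0.5 mg/mL final), 16 hours at 37 C. Viability read as CellTiter-Glo luminescence after 30 min at room temperature.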
# [6] = p53 small molecule agonists, cell-based qHTS assay with rat liver microsomes: qHTS cell viability counter screen (AID 1963580); further: nearly all actives have a fitted effect of over 45% in size
# Outline: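 In HCT-116 cells carrying a p53 response element-bla reporter, compounds were metabolically activated in situ by rat liver microsomes with NADPH over 16 h. Cell ATP content then served as the cytotoxicity measure.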
# [7] = p53 small molecule agonists, cell-based qHTS assay: qHTS cell viability counter screen (AID 1963581); further: nearly all actives have a fitted effect of over 45% in size
# Outline: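 p53RE-bla HCT-116 cells were exposed to compounds for 16 h at 37 C; after the beta-lactamase FRET read in the same wells, CellTiter-Glo was added and luminescence (intracellular ATP) read after 30 min at room temperature.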
# [8] = p53 small molecule agonists, cell-based qHTS assay (AID 1963582; active means well fitted activation curve with a large enough effect in the signal ratio in the repeat runs, not every such curve was filed as active; the % refers to the signal ratio)
# Outline: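 p53RE-bla beta-lactamase reporter cells rested 5 h at 37 C/5% CO2, then received compounds in DMSO by pin transfer and were incubated 16 h at 37 C. LiveBLAzer B/G FRET substrate was loaded for 2 h at room temperature before fluorescence reading.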
# [9] = target: 5-hydroxytryptamine receptor 2A (Homo sapiens) (UniProt P28223); test: 5-hydroxytryptamine receptor 2A (HTR2A) small molecule antagonists, cell-based qHTS assay (AID 1963586); further: nearly all actives have a fitted effect of over 45% in size
# Outline: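 Antagonist-mode intracellular calcium assay: DOI (4 nM) added after 5 min compound pre-incubation at room temperature to dye-loaded HTR2A-CHO cells. Fluorescence followed for 3 min, sampled every second.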
# [10] = target: 5-hydroxytryptamine receptor 2A (Homo sapiens) (UniProt P28223); test: 5-hydroxytryptamine receptor 2A (HTR2A) small molecule agonists, cell-based qHTS assay (AID 1963587); further: nearly all actives have a fitted effect of over 30% in size; further: potency means the concentration at half of the fitted maximal effect
# Outline: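 HTR2A-CHO cells, plated 18 h at 37 C/5% CO2, dye-loaded 1 h at 37 C; compounds in DMSO added by pin tool (agonist mode). Intracellular calcium flux read as kinetic fluorescence on FDSS over 2 min at 1 s intervals.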
# [11] = target: Muscarinic acetylcholine receptor M1 (Homo sapiens) (UniProt P11229); test: Cholinergic receptor muscarinic 1 (CHRM1) small molecule antagonists, cell-based qHTS assay (AID 1963588); further: nearly all actives have a fitted effect of over 40% in size
# Outline: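 CHRM1-CHO calcium-flux assay, antagonist mode. Cells were seeded 18 h, dye-loaded 1 h at 37 C and given compound for 5 min at RT, then acetylcholine was added at 50nM. FDSS fluorescence was read 3 min; 15 concentrations, three runs.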
# [12] = target: Muscarinic acetylcholine receptor M1 (Homo sapiens) (UniProt P11229); test: Cholinergic receptor muscarinic 1 (CHRM1) small molecule agonists, cell-based qHTS assay (AID 1963589); further: nearly all actives have a fitted effect of over 35% in size
# Outline: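 CHO cells stably expressing human CHRM1, seeded 18 h at 37 C/5% CO2, dye-loaded 1 h at 37 C, then given compound in agonist mode; intracellular calcium fluorescence read kinetically at 1 s intervals. Fifteen concentrations, three independent runs.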
# [13] = cAMP Responsive Elements (CRE) small molecule agonists, cell-based qHTS assay (AID 1963590)
# Outline: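 CRE-bla HEK 293T cells in DMEM with 10% dialyzed FBS, NEAA, pyruvate and 25 mM HEPES were plated 18 h at 37 C/5% CO2, then exposed to compounds in DMSO for 3 h before LiveBLAzer B/G FRET substrate addition.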
# [14] = cAMP Responsive Elements (CRE) small molecule antagonists, cell-based qHTS assay (AID 1963591; active means well fitted inhibition curve with a large enough effect in the signal ratio in the repeat runs, not every such curve was filed as active; the % refers to the signal ratio)
# Outline: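 CRE-bla HEK293T cells were plated 18 h at 37 °C/5% CO2, pinned with compound in DMSO, then stimulated with NKH477 at 0.25 uM final for 3 h. LiveBLAzer B/G FRET substrate was added and plates incubated 2 h at room temperature.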
# [15] = target: Beta-2 adrenergic receptor (Homo sapiens) (UniProt P07550); test: Adrenergic beta2 receptor (ADRB2) small molecule agonists, cell-based qHTS assay (AID 1963593);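 further: CHO cells stably overexpressing human ADRB2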
# Outline: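 CHO cells stably over-expressing ADRB2 were plated overnight at 37C, then dosed with compounds plus a stimulation mix containing 100uM IBMX and 25uM Ro-20-1724 for 0.5hr at room temperature. cAMP was measured by HTRF competition, 1hr.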
# [16] = target: D(2) dopamine receptor (Homo sapiens) (UniProt P14416); test: Dopamine D2 receptor (DRD2) small molecule agonists, cell-based qHTS assay (AID 1963594); further: nearly all actives have a fitted effect of over 35% in size
# Outline: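 HEK293 cells stably expressing DRD2 were cultured 24 h at 37 C, then given Ro20-1724 (0.1 mM final) and compounds for 10 min at room temperature. NKH477 (200nM) was then added for 30 min. cAMP was read by HTRF.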
# [17] = target: Gonadotropin-releasing hormone receptor (Homo sapiens) (UniProt P30968); test: Human gonadotropin-releasing hormone receptor (GnRHR) small molecule agonists, calcium flux assay in GnRHR-HEK293 cells (AID 1920063); further: nearly all actives have a fitted effect of over 35% in size; further: potency means the concentration at half of the fitted maximal effect
# Outline: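 HEK293 cells stably expressing human GnRHR were plated 18 h at 37 °C, loaded with calcium dye 1 h at 37 °C, then given compound in agonist mode; fluorescence (Ex/Em 480/540) read kinetically for 3 min at 1 s intervals.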
# [18] = p53 small molecule agonists, cell-based qHTS assay with human liver microsomes (AID 1963577)
# Outline: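 p53RE-bla cells, 4,000/well, compound added after 5 h, with human liver microsomes 0.5 mg/mL and NADPH 0.5 mg/mL final; 16 h at 37 C, then LiveBLAzer 2 h RT, fluorescence.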
# [19] = target: Beta-2 adrenergic receptor (Homo sapiens) (UniProt P07550); test: Adrenergic beta2 receptor (ADRB2) small molecule antagonists, cell-based qHTS assay (AID 1963592); further: series mostly up to about 92 µM; nearly all actives have a fitted effect of over 50% in size
# Outline: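 Cells (CHO, stable ADRB2 overexpression) incubated 18-20hr at 37C; compounds added from DMSO; agonist mix (1nM isoproterenol, 100uM IBMX, 25uM Ro-20-1724) added; 0.5hr RT; d2-cAMP and anti-cAMP-cryptate added; 1hr RT; 665/615 nm read.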
# [20] = target: D(2) dopamine receptor (Homo sapiens) (UniProt P14416); test: Dopamine D2 receptor (DRD2) small molecule antagonists, cell-based qHTS assay (AID 1963595; active means well fitted inhibition curve with a large enough effect in the signal ratio in the repeat runs, with a control signal flat; the % refers to the signal ratio; further: potency means the concentration at half of the fitted maximal effect)
# Outline: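 In this cell-based antagonist screen, compounds act for 10 min at room temperature before a 30 min challenge with 12 nM quinpirole and 200 nM NKH477. cAMP is quantified by HTRF competition in DRD2-HEK293 cells containing 0.1 mM Ro20-1724.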
# Sequence of 5-hydroxytryptamine receptor 2A (Homo sapiens) (P28223 whole entry, looked up): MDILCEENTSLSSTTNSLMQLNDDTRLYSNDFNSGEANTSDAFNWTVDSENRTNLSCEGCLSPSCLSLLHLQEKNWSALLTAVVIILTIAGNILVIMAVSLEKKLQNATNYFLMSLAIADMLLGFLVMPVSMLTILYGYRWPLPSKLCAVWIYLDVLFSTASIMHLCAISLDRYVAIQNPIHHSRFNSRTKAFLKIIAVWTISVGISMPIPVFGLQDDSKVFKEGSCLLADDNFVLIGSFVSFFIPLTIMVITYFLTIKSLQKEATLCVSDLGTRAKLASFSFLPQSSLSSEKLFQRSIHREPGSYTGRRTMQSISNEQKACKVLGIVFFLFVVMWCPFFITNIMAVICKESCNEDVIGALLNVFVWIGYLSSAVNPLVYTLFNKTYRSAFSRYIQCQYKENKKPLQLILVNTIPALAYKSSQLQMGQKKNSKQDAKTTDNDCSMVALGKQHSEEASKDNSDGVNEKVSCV
# Sequence of D(2) dopamine receptor (Homo sapiens) (P14416 whole entry, looked up): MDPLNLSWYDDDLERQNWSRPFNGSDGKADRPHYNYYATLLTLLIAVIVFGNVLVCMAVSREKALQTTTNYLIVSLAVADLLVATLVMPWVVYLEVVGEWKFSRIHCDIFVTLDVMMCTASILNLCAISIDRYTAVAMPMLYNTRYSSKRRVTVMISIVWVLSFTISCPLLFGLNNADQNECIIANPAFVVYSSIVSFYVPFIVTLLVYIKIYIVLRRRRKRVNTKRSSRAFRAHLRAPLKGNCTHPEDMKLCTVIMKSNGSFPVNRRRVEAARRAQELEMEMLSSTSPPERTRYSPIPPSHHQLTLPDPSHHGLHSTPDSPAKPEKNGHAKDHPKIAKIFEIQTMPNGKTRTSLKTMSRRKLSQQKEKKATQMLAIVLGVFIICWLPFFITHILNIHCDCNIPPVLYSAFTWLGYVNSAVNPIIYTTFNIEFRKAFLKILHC
# Sequence of KiSS-1 receptor (Homo sapiens) (Q969F8 whole entry, looked up): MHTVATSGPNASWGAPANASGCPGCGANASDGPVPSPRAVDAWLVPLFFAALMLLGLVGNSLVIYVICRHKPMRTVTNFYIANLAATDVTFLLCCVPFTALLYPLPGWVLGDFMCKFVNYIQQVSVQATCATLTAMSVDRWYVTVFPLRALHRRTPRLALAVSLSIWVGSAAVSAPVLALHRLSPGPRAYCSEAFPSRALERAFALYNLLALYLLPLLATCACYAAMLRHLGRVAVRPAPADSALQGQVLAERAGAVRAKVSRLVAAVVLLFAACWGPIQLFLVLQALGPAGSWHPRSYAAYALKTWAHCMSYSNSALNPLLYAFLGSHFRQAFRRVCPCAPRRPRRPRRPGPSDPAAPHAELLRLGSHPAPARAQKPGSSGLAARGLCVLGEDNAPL
# Sequence of Beta-2 adrenergic receptor (Homo sapiens) (P07550 whole entry, looked up): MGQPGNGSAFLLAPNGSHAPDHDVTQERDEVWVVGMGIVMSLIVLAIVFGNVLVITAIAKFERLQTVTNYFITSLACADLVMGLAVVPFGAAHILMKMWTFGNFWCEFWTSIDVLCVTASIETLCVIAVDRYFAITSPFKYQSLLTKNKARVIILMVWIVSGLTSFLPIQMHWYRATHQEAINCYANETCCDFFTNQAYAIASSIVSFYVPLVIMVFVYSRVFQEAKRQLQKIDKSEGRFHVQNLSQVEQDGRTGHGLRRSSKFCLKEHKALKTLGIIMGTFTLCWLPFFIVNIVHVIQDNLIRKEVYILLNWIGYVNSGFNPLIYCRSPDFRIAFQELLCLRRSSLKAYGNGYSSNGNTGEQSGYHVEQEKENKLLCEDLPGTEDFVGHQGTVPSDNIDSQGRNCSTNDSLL
# Sequence of Muscarinic acetylcholine receptor M1 (Homo sapiens) (P11229 whole entry, looked up): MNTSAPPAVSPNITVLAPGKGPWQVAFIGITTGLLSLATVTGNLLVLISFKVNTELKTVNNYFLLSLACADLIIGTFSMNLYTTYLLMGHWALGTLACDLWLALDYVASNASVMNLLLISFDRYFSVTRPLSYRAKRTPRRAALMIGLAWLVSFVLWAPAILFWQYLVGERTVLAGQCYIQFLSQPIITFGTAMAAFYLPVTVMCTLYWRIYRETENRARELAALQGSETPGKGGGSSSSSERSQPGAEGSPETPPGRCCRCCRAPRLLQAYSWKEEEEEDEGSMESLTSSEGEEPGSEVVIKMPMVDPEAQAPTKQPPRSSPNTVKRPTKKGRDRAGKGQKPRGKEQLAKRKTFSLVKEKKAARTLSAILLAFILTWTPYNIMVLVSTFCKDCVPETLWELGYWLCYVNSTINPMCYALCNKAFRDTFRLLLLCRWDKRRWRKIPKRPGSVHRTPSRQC
# Sequence of Gonadotropin-releasing hormone receptor (Homo sapiens) (P30968 whole entry, looked up): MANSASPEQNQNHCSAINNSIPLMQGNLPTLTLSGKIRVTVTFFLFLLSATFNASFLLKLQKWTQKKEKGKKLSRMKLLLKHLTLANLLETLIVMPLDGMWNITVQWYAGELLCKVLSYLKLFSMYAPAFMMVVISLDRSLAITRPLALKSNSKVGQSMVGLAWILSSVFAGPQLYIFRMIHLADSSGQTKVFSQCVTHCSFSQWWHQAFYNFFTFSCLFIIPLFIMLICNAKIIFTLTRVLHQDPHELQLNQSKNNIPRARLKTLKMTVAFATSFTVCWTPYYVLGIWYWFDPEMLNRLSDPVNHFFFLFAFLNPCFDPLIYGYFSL
Compound,Potency [1],Potency [2],Potency [3],Potency [4],Potency [5],Potency [6],Potency [7],Potency [8],Potency [9],Potency [10],Potency [11],Potency [12],Potency [13],Potency [14],Potency [15],Potency [16],Potency [17],Potency [18],Potency [19],Potency [20]
Nc1ccc([N+](=O)[O-])cc1Cl,inactive,inactive,inactive,inactive,inactive,inactive,inactive,inactive,inactive,inactive,inactive,inactive,inactive,inactive,inactive,inactive,,,,
O=C(N[C@@H]1N=C(c2ccccc2F)c2cccc3c2N(CC3)C1=O)c1cc2ccccc2[nH]1,inactive,15.1 µM (active),,inactive,,inactive,,,,13.4 µM (active),inactive,inactive,inactive,inactive,inactive,,4.25 µM (active),inactive,inactive,
CC(C)N1C(=O)N(c2ccccc2)CSC1=NC(C)(C)C,inactive,inactive,,inactive,inactive,inactive,inactive,,inactive,,inactive,inactive,,,inactive,inactive,,inactive,inactive,inactive
O=c1ssc(Cl)c1Cl,24.3 µM (active),inactive,inactive,inactive,inactive,inactive,inactive,inactive,inactive,inactive,inactive,inactive,inactive,inactive,inactive,inactive,,,inactive,inactive
CCOC(=O)C(Cl)Cc1cc(-n2nc(C)n(C(F)F)c2=O)c(F)cc1Cl (stereo not drawn),inactive,,inactive,inactive,inactive,inactive,inactive,,inactive,inactive,inactive,inactive,,,,,inactive,inactive,inactive,inactive
COC(=O)C(C)N(C(=O)c1ccco1)c1c(C)cccc1C (stereo not drawn),inactive,,inactive,,inactive,inactive,inactive,inactive,inactive,inactive,inactive,inactive,inactive,,,,inactive,,inactive,inactive
CCOc1cc(Oc2ccc(C(F)(F)F)cc2Cl)ccc1[N+](=O)[O-],inactive,,inactive,,inactive,,inactive,inactive,,inactive,inactive,inactive,,inactive,,inactive,inactive,inactive,inactive,inactive
c1cc2ccc3cccc4ccc(c1)c2c34,inactive,,inactive,,,,,,inactive,inactive,inactive,,,,,,inactive,,,
CCCCNC(=O)OCC#CI,24.2 µM (active) and 24.3 µM (active),inactive,inactive,inactive,inactive,inactive,inactive,,inactive,,inactive,inactive,,,inactive,inactive,,,inactive,68.6 µM (active)
